Laboratory results as given in PubChem BioAssay (NCI).
This is part of a sample that, as a whole, favours compounds with a hit. Of some 83,000 tested, about 20% had one in any assay.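 Single-concentration screen, 48 h exposure, 96-well plates. Endpoint: percent growth. Below 10 = active.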 Activity calls are given as the source filed them.

Experiments:
Assay in all cases: NCI-60 one-dose screen, 48 h (100 = growth as untreated, 0 = no growth, -100 = all killed)
Conditions in all cases: 10 µM unless noted
[1] = tested on: NCI-H23 lung
[2] = tested on: NCI-H226 lung
[3] = tested on: NCI-H322M lung
[4] = tested on: HOP-62 NSCLC
[5] = tested on: NCI-H460 lung
[6] = tested on: HOP-92 NSCLC
[7] = tested on: NCI-H522 lung
[8] = tested on: A549/ATCC NSCLC
[9] = tested on: 786-0 renal
[10] = tested on: COLO 205 colon
[11] = tested on: DU-145 prostate
[12] = tested on: K-562 leukemia
[13] = tested on: MALME-3M melanoma
[14] = tested on: MDA-MB-231 breast
[15] = tested on: RXF 393 renal
[16] = tested on: SF-268 CNS
[17] = tested on: SF-295 CNS
[18] = tested on: SF-539 CNS
[19] = tested on: UACC-257 melanoma
[20] = tested on: M14 melanoma

Measured: growth

COc1cc(NC(=O)c2cccc(C3CCc4c(cc(OC)c(OC)c4OC)O3)c2)cc(OC)c1OC (stereo not given)
inactive: [1] 36.9% | [2] 21.4% | [3] 39.2% | [4] 30.6% | [5] 29.1% | [6] 52.4% | [8] 19.5% | [9] 24.3% | [11] 11.6% | [12] 15% | [13] 21% | [14] 28.3% | [15] 47.4% | [16] 73.1% | [19] 33.7% | [20] 22.2%
active: [7] -9.86% | [10] 3.7% | [17] 8.61% | [18] -8.73%

CN(C)CCn1c2ccccc2c2nc3cc4ccccc4cc3nc21
inactive: [1] 16.6% | [2] 26.8% | [3] 29.6% | [4] 38.3% | [6] 43.4% | [7] 27.5% | [10] 17.1% | [16] 46.2% | [19] 18.1%
active: [5] -52.1% | [8] -68% | [9] -44.3% | [11] -30% | [12] 2.68% | [13] -87.3% | [14] 9% | [15] -42.9% | [17] -67.6% | [18] -72.2% | [20] -63.3%

COc1ccc(-c2nc(SCC(C)C)nc(NCCc3c[nH]c4ccccc34)c2C#N)cc1
active: [15] -8.09%
inactive: [1] 73.9% | [2] 45.1% | [3] 87.7% | [4] 55.2% | [5] 36.6% | [6] 50.3% | [7] 62.5% | [8] 76.6% | [9] 56.6% | [10] 76.1% | [11] 77.2% | [12] 33.1% | [13] 87.3% | [14] 36.5% | [16] 58.1% | [17] 45% | [18] 48% | [19] 98.1% | [20] 81.2%

Cc1ccccc1[C@H]1C(C(=O)c2ccc(Cl)cc2)C2(N[C@@H]1c1ccccc1)C(=O)Nc1ccccc12 (stereo not given in full)
active: [1] -52% | [2] -55.2% | [4] -48.2% | [5] -45.5% | [6] -50.4% | [7] -48.1% | [8] -21.7% | [9] -41.5% | [10] -74.5% | [11] -34.4% | [12] -21% | [13] -64.7% | [14] -60.4% | [15] -66% | [16] -12.5% | [17] -19% | [18] -69.5% | [19] -16.4% | [20] -77.9%
inactive: [3] 16.6%

COc1cccc(COc2ccc(NC(=O)Nc3ccc(Cl)c(C(F)(F)F)c3)cc2)c1
inactive: [1] 21.1% | [2] 43.2% | [3] 16.3% | [4] 34.3% | [5] 17.5% | [7] 22.1% | [8] 16% | [9] 34.5% | [10] 46.2% | [11] 44.6% | [12] 27.1% | [14] 52% | [15] 51.7% | [16] 71.1% | [17] 19.7% | [18] 49.6% | [19] 60.9% | [20] 62.6%
active: [6] 6.12% | [13] 1.5%

C=CC[N+](C)(C)CCn1c2ccccc2c2nc3cc(C)c(C)cc3nc21
inactive: [1] 70.5% | [2] 92.5% | [3] 102% | [4] 96.3% | [5] 104% | [6] 111% | [7] 51.5% | [8] 106% | [9] 89% | [10] 88.6% | [11] 105% | [12] 75.7% | [13] 57.1% | [14] 105% | [15] 89.2% | [16] 56.1% | [17] 99.6% | [18] 56.8% | [19] 86% | [20] 96.2%

CC(/C=C1\SC(=S)N(CCCC(=O)NC(CC(C)C)C(=O)O)C1=O)=C\c1ccccc1 (stereo not given)
inactive: [1] 96.5% | [2] 91.1% | [3] 92.8% | [4] 110% | [5] 99.8% | [7] 84.2% | [8] 89.8% | [9] 93.4% | [10] 124% | [11] 98.7% | [12] 82.8% | [13] 104% | [14] 99.8% | [15] 96.2% | [16] 100% | [17] 97.4% | [18] 96% | [19] 104% | [20] 78.6%
active: [6] 7.81%
